Assay results taken from PubChem BioAssay AID686959 (The Scripps Research Institute Molecular Screening Center, 2013).
Activity calls are given as the source filed them. Cut-off not given; nearly all actives show IC50 up to about 8.1 µM.

Experiment: small molecules binding CAG repeat RNA – biochemical, fluorescence, dose response (AID 686959)
Settings: r(CAG) RNA repeat binding

IC50, active:
CC(=O)C1=C(O)C(=O)N(c2cc(C(C)(C)C)on2)C1c1ccc(Br)cc1 (centres undefined) 2.49 µM
COc1ccc2nc(N3C(=O)C(O)=C(C(=O)c4ccco4)C3c3ccc(OC)c(OC)c3)sc2c1 (centres undefined) 2.04 µM
N#CC1=C(S)N(c2ccccc2)C(c2ccc(-c3cc(Cl)ccc3Cl)o2)NC1=O (centres undefined) 1.47 µM
Cc1noc(NS(=O)(=O)c2ccc(NC(=O)COc3ccc(Cl)cc3Cl)cc2)c1C 2.83 µM
CCOC(=O)C1=C(C)NC(SCc2cc(=O)[nH][nH]2)=C(C#N)C1c1cccs1 (centres undefined) 7.4 µM
Cc1ccc2c(c1)c(N=Nc1cccc(C(=O)O)c1)c(O)n2C 5.07 µM
N#C/C(C(=O)Nc1ccc(Cl)cc1)=C(/S)Nc1ccccc1 6.14 µM
O=C(O)c1ccc(N2C(=O)CC(SC(=NCc3ccc4c(c3)OCO4)Nc3ccc(F)cc3)C2=O)cc1 (centres undefined) 2.89 µM
Cc1cc(N2C(=O)C(O)=C(C(=O)c3cc4ccccc4o3)C2c2cccc(Cl)c2)no1 (centres undefined) 1.19 µM
C=CCOc1c(OC)cc(/C=N/Nc2cccc(C(=O)O)c2)c(Br)c1Br 2.28 µM
O=C(O)CCCCCn1c(O)c(C=C2N=c3ccccc3=N2)sc1=S 3.87 µM
N#CC(C#N)=C(Nc1ccc(F)cc1)SCc1cccc(Br)c1 7.57 µM
CC1=NN(C(N)=S)C(=O)C1N=Nc1c(Br)cc(Br)cc1Br (centres undefined) 5.73 µM
Cc1ccc2nc(N3C(=O)C(O)=C(C(=O)c4ccco4)C3c3ccc(C)o3)sc2c1 (centres undefined) 0.624 µM
